Reference: PubChem BioAssay AID1159580 (chemical genetic matrix, 2015)
The campaign covered roughly 5,500 compounds. About 2,000 (36%) were called active. Not shown: some 18% with an inconclusive outcome. Cut-off read from the data, not from the text of the source: active = normalized growth mostly below about 0.91 (no sharp cut-off); inconclusive = no clear call, values can overlap the other calls; inactive = mostly above about 0.92. The list shows a part of the results.

Experiment: chemical genetic growth profiling, strain panel (AID 1159580);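 note: tested at 20 µM; growth read once vehicle control cultures reached saturation at 30 °C; 1 = growth at the plate median or of vehicle wells; lower values mean less growth of the strain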
Conditions: S. cerevisiae deletion strains, growth OD

Measured: normalized growth

O=C(O)CCCc1ccccc1
active: locus YJR066W, strain TOR1, hits give low values 0.795 | locus YKL068W, hits give low values 0.917 | locus YKL085W, strain MDH1 (second series), hits give low values 0.93 | locus YKL085W, strain MDH1, hits give low values 0.93 | locus YLR113W, strain HOG1, hits give low values 0.687 | locus YNL183C, strain NPR1, hits give low values 0.772 | locus YOR231W, strain MKK1, hits give low values 0.778 | locus YPL256C, strain CLN2, hits give low values 0.72 | locus YPR141C, strain kar3, hits give low values 0.896
inactive: locus YJR043C, strain POL32, hits give low values 0.98 | locus YJR075W, strain HOC1, hits give low values 1.01 | locus YKL009W, strain mrt4, hits give low values 1 | locus YKL160W, strain elf1, hits give low values 0.969 | locus YKR001C, strain vps1, hits give low values 0.951 | locus YKR026C, strain gcn3, hits give low values 0.98 | locus YKR091W, strain srl3, hits give low values 0.98 | locus YLL001W, strain dnm1, hits give low values 0.995 | locus YLL026W, hits give low values 0.985 | locus YLL041C, strain sdh2, hits give low values 0.989 | locus YLR027C, strain aat2, hits give low values 0.984 | locus YLR039C, strain RIC1, hits give low values 1.01 | locus YLR058C, strain SHM2, hits give low values 1 | locus YLR102C, strain apc9, hits give low values 0.994 | locus YLR221C, strain rsa3, hits give low values 0.955 | locus YLR258W, strain gsy2, hits give low values 0.98 | locus YLR262C, strain YPT6 (second series), hits give low values 0.968 | locus YLR262C, strain YPT6, hits give low values 1.01 | locus YLR268W, strain sec22, hits give low values 0.985 | locus YLR320W, strain mms22, hits give low values 0.992 | locus YLR330W, strain CHS5, hits give low values 0.998 | locus YLR342W, strain FKS1 (second series), hits give low values 1.05 | locus YLR342W, strain FKS1, hits give low values 1.01 | locus YLR357W, strain rsc2, hits give low values 1 | locus YLR370C, strain arc18, hits give low values 0.977 | locus YLR371W, strain rom2, hits give low values 0.99 | locus YLR384C, strain iki3, hits give low values 0.989 | locus YLR418C, strain cdc73, hits give low values 1.02 | locus YML016C, strain PPZ1, hits give low values 1.01 | locus YML032C, strain rad52, hits give low values 0.982 | locus YML120C, strain ndi1, hits give low values 1 | locus YML124C, strain tub3, hits give low values 0.986 | locus YMR058W, strain fet3, hits give low values 0.989 | locus YMR078C, strain ctf18, hits give low values 0.992 | locus YMR125W, strain sto1, hits give low values 0.999 | locus YMR129W, hits give low values 0.978 | locus YMR205C, strain PFK2, hits give low values 0.972 | locus YMR223W, strain ubp8, hits give low values 1.02 | locus YMR231W, strain pep5, hits give low values 0.985 | locus YMR307W, strain GAS1, hits give low values 1.1 | locus YNL067W, strain RPL9B, hits give low values 0.981 | locus YNL071W, strain lat1, hits give low values 0.992 | locus YNL209W, strain ssb2, hits give low values 1.01 | locus YNL233W, strain BNI4, hits give low values 1 | locus YNL248C, strain rpa49, hits give low values 0.907 | locus YNL250W, strain rad50, hits give low values 0.925 | locus YNL271C, strain bni1, hits give low values 0.943 | locus YNL298W, strain CLA4, hits give low values 0.955 | locus YNL307C, strain MCK1, hits give low values 0.992 | locus YNL322C, strain KRE1 (second series), hits give low values 0.954 | locus YNR049C, strain mso1, hits give low values 0.975 | locus YNR052C, strain pop2, hits give low values 0.986 | locus YOL012C, strain htz1 1.62 | locus YOL147C, strain pex11, hits give low values 0.987 | locus YOR001W, strain rrp6, hits give low values 0.962 | locus YOR061W, strain CKA2, hits give low values 1 | locus YOR069W, strain VPS5, hits give low values 1 | locus YOR070C, strain gyp1, hits give low values 0.988 | locus YOR080W, strain dia2, hits give low values 0.994 | locus YOR083W, strain WHI5, hits give low values 0.975 | locus YOR106W, strain vam3, hits give low values 0.988 | locus YOR136W, strain idh2, hits give low values 0.976 | locus YOR144C, strain elg1, hits give low values 0.996 | locus YOR184W, strain ser1, hits give low values 0.988 | locus YOR265W, strain rbl2, hits give low values 0.989 | locus YOR270C, strain vph1, hits give low values 0.991 | locus YOR290C, strain snf2, hits give low values 0.962 | locus YOR316C, strain cot1, hits give low values 0.998 | locus YPL051W, strain arl3, hits give low values 0.988 | locus YPL055C, strain LGE1, hits give low values 0.963 | locus YPL078C, strain atp4, hits give low values 0.985 | locus YPL106C, strain sse1, hits give low values 0.969 | locus YPL240C, strain hsp82, hits give low values 0.988 | locus YPL241C, strain CIN2, hits give low values 1.01 | locus YPR119W, strain clb2, hits give low values 0.995 | locus YPR163C, strain tif3, hits give low values 0.983 | locus YPR167C, strain met16, hits give low values 0.99 | strain wtn01, hits give low values 0.995
